# Screening results as filed in PubChem BioAssay.
# A selection: hits, their analogues and other compounds. The true share with any hit is near 8.9%.
# MCF10A rereplic: inducers of DNA re-replication in MCF 10A breast cells; MCF 10A DNA re-replication, Hoechst nuclear intensity, 48 h; Potency, µM (doses to about 46.1 µM), inactives show at the top dose activity, positive = re-replication, most hits filed as activators; hit rate 2.9% among 350,000; note: potency is the fitted concentration of half-maximal effect; % of control where 0% means no effect; nearly all actives have a fitted effect of over 50% in size
# SW480 rereplic: DNA re-replication induction in SW480 cells | SW480 DNA re-replication, Hoechst DNA content imaging, 48 h | Potency, µM (series often up to 46.1 µM), for inactives: at the top dose re-replication activation, most hits filed as activators | hit rate 1.8% among 340,000 | AID 624297; note: potency is the fitted concentration of half-maximal effect; % of control where 0% means no effect; nearly all actives have a fitted effect of over 55% in size
#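 SW480 cells exposed to compounds for 48 hr at 37 C, 5% CO2, then Hoechst-stained 40 min. Nuclear DNA content imaged by fluorescence scanning (405 nm excitation, 500-530 nm emission); re-replication scored as increased high-intensity nuclei.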
# DRD3 agonist: D3 dopamine receptor (human) agonism; P35462; D3R DiscoveRx beta-arrestin cells, luminescence, 90 min; max activation, %; hit rate 0.58% among 410,000; AID 652048; in the data active = max activation above about 30%; note: 0% is about no effect
# Target sequence (P35462 whole entry, looked up): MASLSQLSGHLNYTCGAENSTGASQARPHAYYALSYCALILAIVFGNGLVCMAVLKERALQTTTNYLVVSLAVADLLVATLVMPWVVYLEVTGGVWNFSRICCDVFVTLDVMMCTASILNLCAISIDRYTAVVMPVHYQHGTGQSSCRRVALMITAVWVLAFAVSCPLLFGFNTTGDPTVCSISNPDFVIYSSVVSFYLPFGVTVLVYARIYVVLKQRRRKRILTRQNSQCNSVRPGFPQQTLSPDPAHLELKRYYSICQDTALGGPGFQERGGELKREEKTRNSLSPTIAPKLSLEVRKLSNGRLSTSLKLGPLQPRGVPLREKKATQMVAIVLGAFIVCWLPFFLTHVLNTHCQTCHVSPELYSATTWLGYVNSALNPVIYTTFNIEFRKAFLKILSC
#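 Cells at 1500/well, incubated overnight, then treated with pinned compounds (dopamine as control) for 90 min at 37 degrees C. DiscoveRx reagent added for 30 - 60 minutes at room temperature; luminescence read.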
# KB-V1 MDR tox: KB-V1 MDR subline cytotoxicity | hit rate 3.4% among 400,000 | AID 1347076 | Potency, µM (top dose mostly 46.1 µM), usual class: cytotoxic | KB-V1 MDR cells viability, CellTiter-Glo, 72 h; note: potency is the fitted concentration of half-maximal effect; % is set by controls: 0 for no effect and ±100 for the full control effect; nearly all actives have a fitted effect of over 60% in size
#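 KB-V1 cells (P-gp-expressing MDR subline of KB-3-1) in phenol-red-free DMEM with 10% FBS were exposed to library compounds over a concentration series for 72 h at 37 degrees C. Viability read by CellTiter-Glo luminescence; concentration-effect curves fitted after normalization.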
# DRD3 antagonist: D3 dopamine receptor (human) antagonism | hit rate 2.5% among 360,000 | max response, negative = inhibition, % | D3R cells, DiscoveRx beta-arrestin luminescence, antagonist mode; hits give low values | AID 652054; in the data active = max response below about -50%; inconclusive = no clear call, values can overlap the other calls; note: % is set by controls: 0 for no effect and ±100 for the full control effect
#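 Cells expressing the human receptor were seeded at 1500 cells/well, incubated overnight at 37 degrees C in 5% CO2, then exposed to library compounds with dopamine controls for 90 minutes at 37 degrees C before luminescent detection.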
# KB-3-1 tox: kills parental KB-3-1 adenocarcinoma cells; KB-3-1 viability, CellTiter-Glo ATP luminescence, 72 h; Potency, µM (highest dose often 46.1 µM), most hits filed as cytotoxic; hit rate 1.4% among 400,000; AID 1347075; note: potency is the fitted concentration of half-maximal effect; % is set by controls: 0 for no effect and ±100 for the full control effect; nearly all actives have a fitted effect of over 60% in size
#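 Here the drug-naive KB-3-1 line serves as comparator for MDR sub-line selectivity; cells received compound titrations, 72 h at 37 °C, then CellTiter-Glo readout.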
# Numbers without * were called inactive; i = inactive; u = inconclusive; x = not tested or not shown; [ ] = dose if it differs, or a comment. Unless noted, calls come from the whole dose curve; as a rule, active = well fitted curve in the direction sought with a large enough effect; inconclusive = small, poorly fitted or top-dose-only effect, or another doubt; inactive = no such curve, though single readings can be large; an effect the other way counts as inactive or inconclusive.
SMILES,MCF10A rereplic,SW480 rereplic,DRD3 agonist,KB-V1 MDR tox,DRD3 antagonist,KB-3-1 tox
CCOC(=O)c1c(NC(=O)c2cccc(N3C(=O)CCC3=O)c2)sc(C)c1C,14%,-4%,7,10µM*,4,i
Cc1cc(C)c(NC(=O)CSCc2c(C)noc2C)c(C)c1,7%,-5%,-5,23µM*,52,i
Cc1cccc(-c2cc(C(=O)NCc3ccccn3)c3ccccc3n2)c1,26%,-1%,2,5.8µM*,40,i
COc1cccc(-c2csc(N3CCN(CC(=O)NNC(=O)c4ccc(Cl)cc4)CC3)n2)c1,27%,6%,0,u,6,i
O=C(Nc1nc2c(Br)cc(Br)cc2c(=O)s1)C1CCC1,5.2µM*,-4%,-3,i,11,i
S=c1[nH]nc(COc2ccc3ccccc3c2)o1,-8%,5%,0,i,-62*,i
CCCN(C(=O)c1c(C)oc2ncnc(N3CCOCC3)c12)c1ccc(Cl)c(Cl)c1,x,x,9,i,x,i
CCc1ccccc1NC(=O)CN1C(=O)C2CCCN2c2ncc(Cl)cc21 (stereo unspecified),u,10%,-13,15µM*,-16,i
O=C(CNC(=O)c1nc[nH]c1C(=O)N1CCNCC1)OCc1ccccc1,10%,-11%,13,i,3,i
CC(=O)c1ccc(NC(=O)c2nc(-c3ccc(Cl)cc3)n3c2CCCCC3)cc1,x,x,-1,i,x,u
N#CC(c1ccccc1)c1ccc2c(C(F)(F)F)cc(C(F)(F)F)nc2n1 (stereo unspecified),u,-3%[9.22 µM],0,i,-80*,u
CC/C(=N\NC(N)=O)c1ccc(OC)c(OC)c1,9%,-16%,-14,u,8,i
O=C(Nc1ccc(C(=O)OCc2cc(=O)n3nc(C4CC4)sc3n2)cc1)c1cccc(F)c1,x,x,-9,u,x,i
CCOc1ccccc1NC(=O)CSc1nnc2[nH]c(=O)cc(-c3ccccc3)n12,x,x,2,x,x,x
O=C(Nc1ccc2c(c1)OCO2)c1cc(-c2ccncc2)nc2ccccc12,18µM*,u,6,u,31,u
N#CC1=C(N)C(C#N)(C#N)C(c2ccncc2)C2CN(C(=O)OCc3ccccc3)CC=C12 (stereo unspecified),u,u,-14,u,-63*,u
Cc1ccc2c(c1)C(=O)C(=O)N2Cc1ccc(Br)cc1,u,18µM*,-37,u,u,i
Oc1c(CN2CCOCC2)cc(CN2CCOCC2)c(O)c1CN1CCOCC1,1%,5%,-1,i,8,i
COCCCN1CCN(C2Cc3ccccc3Sc3ccc(Cl)cc32)CC1 (stereo unspecified),u,28%,-17,u,-97*,u
Cc1cc(OI)c(C(C)C)cc1-c1cc(C(C)C)c(OI)cc1C,2%,-7%,-5,x,x,x
CCN1C(=O)/C(=C2/Sc3ccc(OC)cc3N2C)SC1=Nc1ccc(OC)cc1,-33%,-41%,5,i,10,i
COc1ccc(N(CC(=O)Nc2cc(C)ccc2C)S(=O)(=O)c2ccc(OC)c(OC)c2)cc1,x,x,-14,i,x,i
Cc1cc(-c2nc3ncccc3o2)ccc1NC(=O)COc1cc(C)c(Cl)c(C)c1,x,x,-3,i,x,i
CCc1ccc2oc(-c3cc(NC(=O)C(C)C)cc(C)c3O)nc2c1,x,x,-4,i,x,i
COc1ccc(Br)cc1/C=C/C(=O)c1ccc(NC(C)=O)cc1,6.5µM*,15µM*,0,u,-3,4.1µM*
Cn1cnc2c(NCc3ccco3)ncnc21,36%,-44%,2,i,-25,i
COc1ccc(N(CC(=O)Nc2ccccc2Cl)S(=O)(=O)c2ccc(C)cc2)cc1OC,u,3.3µM*,-8,i,-6,i
O=C(CSc1nc2ccsc2c(=O)n1Cc1ccccc1Cl)NCc1ccc(Cl)cc1,x,x,7,u,x,i
